Only some compounds are listed: those with a hit (about 0.97% of all), similar ones and a draw of the others.
Beta2AR agonist = agonists of human beta-2 adrenergic receptor inducing internalization. P07550. Am2.2-beta2AR cells, FAP receptor internalization, flow cytometry. response, % (no concentration beside the values). 340,000 tested, 0.43% active. AID 504454;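 active means response above a set limit, near 3 SD of response in nonfluorescent compounds, cut at about 42% in these data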
TLR4-MyD88 BLA = TLR4-MyD88 interaction inhibition in cells; O00206+Q99836; HeLa CL3-4 TLR4/MyD88 BLA complementation, FRET ratio; inhibition, % at 8.4 µM; 200,000 tested, 0.18% active; in the data active means inhibition above about 25%;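 further: 0% = vehicle and 100% = reference inhibitor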
TLR9-MyD88 block = blocks human TLR9 binding to MyD88. CHO BLA complementation TLR9-MyD88, CCF4 FRET ratio. inhibition, % at 4.98 µM. 340,000 tested, 0.21% active. AID 504734;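 active means inhibition above the mean over all tested compounds plus 3 SD, cut at about 21% in these data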;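 further: 0% = DMSO only wells and 100% = clavulanate BLA inhibitor control wells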
Bfl-1 A1 inh = inhibitors of the anti-apoptotic protein A1, read as caspase activation. caspase activation, % (concentration not given with the values). MEF A1-2A-BIM cells, Caspase-Glo 3/7 luminescence, 3 h; percent of clofoctol response, vehicle zero. 330,000 tested, 0.066% active;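 active means over half of replicate activation scores above 10%, or exactly half above 10 with the replicate mean above 10; inconclusive means replicate mean below 10 yet half the replicates above 10; inactive means over half of replicates below 10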
NTR1 agonist = NTR1 (human) agonism. P30989. 330,000 tested, 0.17% active. activation, % at 20 µM. NTR1-U2OS beta-arrestin-GFP spot imaging, agonist mode. AID 493036;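 active means activation at or above 40% of the spot to cytoplasm intensity ratio, with at least 20 cells analyzed; inconclusive means wells under 20 cells, flagged as cytotoxic or low count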;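 further: 0% = DMSO without peptide and 100% = 100 nM NTR1 peptide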
NOD2-RIPK2 inh = NOD2-RIPK2 protein interaction inhibition; O43353; CHO BLA complementation NOD2-RIPK2, CCF4 ratio; inhibition, % at 4.98 µM; 360,000 tested, 0.38% active; AID 624267; in the data active means inhibition above about 21%;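 further: 0% = vehicle only and 100% = reference blocker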
B2AR ag CP1 = agonists of human beta-2 adrenergic receptor; percent response (surface receptor), % at 10 µM; 1,100 tested, 25% active; shares compounds with Beta2AR agonist; Am2.2-beta2AR cells, FAP surface receptor, flow cytometry; hits give low values;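 active means surface receptor percent response at or below 58%, roughly 3 SD from nonfluorescent compounds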
B2AR FAP counter = counter-screen for beta-2AR agonists: fluorescence in Am2.2 cells | calls only at 10 µM | shares compounds with Beta2AR agonist | AID 588765 | 1,100 tested, under 10 active | FAP fluorogen flow cytometry, fluorescence counterscreen; hits give low values;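 active means percent response below a set limit in fluorescence channel 1 and below 50% in channel 8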
TLR9-MyD88 conf = TLR9-MyD88 interaction inhibition, confirmation. shares compounds with TLR9-MyD88 block. 680 tested, 51% active. CHO TLR9/MyD88 BLA complementation, CCF4 FRET ratio. inhibition, % at 4.98 µM;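 active means mean inhibition across three repeats above about 21% taken from the earlier screen, limit read from the data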;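 further: blue over green emission ratio reports constitutive TLR9 MyD88 association via BLA complementation; 0% = DMSO vehicle wells and 100% = clavulanate BLA inhibitor wells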
BLA counter-1 = counter-screen for TLR9-MyD88 inhibitors: non-selective beta-lactamase inhibitors. CHO-BLA cells, CCF4 FRET ratio, BLA reporter. shares compounds with TLR9-MyD88 block. inhibition, % at 4.98 µM. AID 540251. 680 tested, 7% active;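 active means mean inhibition above a 50% cutoff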;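 further: counterscreen of TLR9-MyD88 hits on CMV-driven BLA in CHO-K1 cells; 0% = DMSO alone and 100% = clavulanate blocking BLA; higher means less blue over green ratio so more BLA blockade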
TLR9 CHO cytotox = counter-screen for TLR9-MyD88 inhibitors: cytotoxicity in CHO cells. shares compounds with TLR9-MyD88 block. luminescence. 680 tested, 39% active. inhibition, % at 4.98 µM; in the data active means inhibition above about 11%
NOD2-RIPK2 conf = confirmation of human NOD2-RIPK2 interaction inhibitors | AID 624370 | shares compounds with NOD2-RIPK2 inh | inhibition, % at 4.98 µM | CHO cells, NOD2-RIPK2 BLA complementation, CCF4 FRET | 1,200 tested, 70% active;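 active means mean inhibition across replicates above a set limit taken from the earlier primary screen, cut at about 21% in these data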;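 further: 0% = DMSO-only wells and the high end = clavulanate BLA-blocked wells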
BLA counter-2 = hits BLA reporter in NOD2-RIPK2 inhibitor counterscreen; shares compounds with NOD2-RIPK2 inh; CHO BLA reporter, CCF4 FRET ratio; inhibition, % at 4.98 µM; 1,200 tested, 57% active; AID 624371;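 active means mean inhibition above the low-control mean inhibition plus three low-control SD, cut at about 11% in these data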;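 further: 0% = DMSO only wells and 100% = clavulanate high control wells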
Numbers without * were called inactive; i = inactive; ? = inconclusive; . = no result given; + = active, no number.

SMILES	Beta2AR agonist	TLR4-MyD88 BLA	TLR9-MyD88 block	Bfl-1 A1 inh	NTR1 agonist	NOD2-RIPK2 inh	TLR9-MyD88 conf	BLA counter-1	TLR9 CHO cytotox	others
CC1(C)Cc2c(c(-c3ccco3)nc3sc4c(NCCCO)ncnc4c23)CO1	111*	.	0	0	5	-6	.	.	.	B2AR ag CP1=26*;B2AR FAP counter=i
O=C(N1CCN(c2ncccn2)CC1)C12CC3CC(CC(C3)C1)C2	-12	.	0	1	0	-6	.	.	.
CCC(=O)Nc1ccc(-c2nn3c(C)nnc3s2)cc1C	60*	-5	-3	-1	-1	-13	.	.	.	B2AR ag CP1=80;B2AR FAP counter=i
CCOC(=O)c1ccc(NC(=O)c2nc(S(=O)(=O)Cc3ccccc3)ncc2Cl)cc1	15	.	42*	1	0	55*	30*	23	99*	NOD2-RIPK2 conf=87*;BLA counter-2=50*
CN(C)CCNc1ncnc2c1sc1nc(N3CCCC3)c3c(c12)CC(C)(C)OC3	72*	.	-1	-1	9	-4	.	.	.	B2AR ag CP1=35*;B2AR FAP counter=i
CN(c1ccccc1)S(=O)(=O)c1ccc(NC(=O)c2nc(S(C)(=O)=O)ncc2Cl)cc1	90*	.	58*	1	2	100*	52*	33	103*	NOD2-RIPK2 conf=93*;BLA counter-2=51*
COc1cccc(CNc2nc(-c3cccnc3)nc3ccccc23)c1	-1	4	5	0	7	3	.	.	.	B2AR ag CP1=156;B2AR FAP counter=i
Nc1cc(=O)[nH]c(SCC(=O)NCC2CCCO2)n1 (stereo not given)	-4	4	5	0	3	6	.	.	.
O=C(C#Cc1ccccc1)c1ccco1	82*	.	30*	-2	4	78*	48*	13	97*	NOD2-RIPK2 conf=83*;BLA counter-2=18*
O=[N+]([O-])c1c(NCCCO)cc(Sc2ccc(Cl)cc2)c2nonc12	30	0	9	2	.	8	.	.	.
N#C/C(=C\c1ccc(Sc2ccc(Cl)cc2)o1)c1nc2ccccc2[nH]1	-5	21	34*	1	.	34*	19	24	2	NOD2-RIPK2 conf=39*;BLA counter-2=43*
CCn1cc(C(=O)NCc2ccco2)c(=O)c2cc(S(=O)(=O)N3CC(C)CC(C)C3)ccc21 (stereo not given)	-6	-8	0	0	5	5	.	.	.
O=C1OCCN1C(=O)[C@H]1[C@H](c2ccccc2)C(c2cccc(Cl)c2)=NN1c1ccccc1	-3	.	-14	.	6	27*	.	.	.	NOD2-RIPK2 conf=14;BLA counter-2=38*
C(=C\c1ccccc1)/CN1CCN(C(c2cccc3ccccc23)c2nnnn2Cc2ccccc2)CC1 (stereo not given)	.	.	.	.	.	2	.	.	.
CC(C)CN(C(=O)c1ccc(N2CCCC2=O)cc1)c1c(N)n(Cc2ccccc2)c(=O)[nH]c1=O	6	.	-1	2	-1	-18	.	.	.
O=S(=O)(c1ccc(OCC(O)CNC23CC4CC(CC(C4)C2)C3)c(Cl)c1)N1CCOCC1 (stereo not given)	7	-6	-8	-1	2	1	.	.	.
Cc1nn(-c2ccccc2)c2nc(C(F)F)cc(C(F)F)c12	1	.	-3	0	4	-15	.	.	.
CC(C)c1nnc(NC(=O)c2nc(S(=O)(=O)Cc3ccccc3)ncc2Cl)s1	23	.	22*	.	1	26*	20	19	29*	NOD2-RIPK2 conf=37*;BLA counter-2=24*
Cc1cc(S(=O)(=O)N2CCOCC2)ccc1OCC(=O)Nc1ccc(F)c(Cl)c1	0	.	12	0	1	1	.	.	.	B2AR ag CP1=112;B2AR FAP counter=i
COc1ccccc1C(C)Nc1nc(-c2cccnc2)nc2ccccc12 (stereo not given)	8	.	-7	0	10	-3	.	.	.	B2AR ag CP1=112;B2AR FAP counter=i
Cc1ccccc1Nc1cccc2nonc12	1	23	46*	0	0	41*	22*	28	-2	NOD2-RIPK2 conf=53*;BLA counter-2=57*
O=c1c(Br)ccc(Br)cc1Br	70*	.	66*	.	.	85*	68*	39	98*	NOD2-RIPK2 conf=101*;BLA counter-2=48*
Cc1ccc(CNC(=O)CCCCn2c(=O)[nH]c3ccsc3c2=O)cc1	12	-11	3	0	2	0	.	.	.	B2AR ag CP1=121;B2AR FAP counter=i
COc1ccc(C2=CC(c3ccc(C)cc3)n3nnnc3N2)cc1 (stereo not given)	16	8	26*	1	2	27*	5	7	-2
O=c1c2ccccc2[nH]c(=S)n1Cc1cccs1	-1	-7	-3	0	1	11	.	.	.
SMILES	Beta2AR agonist	TLR4-MyD88 BLA	TLR9-MyD88 block	Bfl-1 A1 inh	NTR1 agonist	NOD2-RIPK2 inh	TLR9-MyD88 conf	BLA counter-1	TLR9 CHO cytotox	others
O=[N+]([O-])c1c(Nc2ccccc2O)cc(Cl)c2nonc12	105*	.	33*	1	0	83*	56*	-6	100*	NOD2-RIPK2 conf=97*;BLA counter-2=-8
COc1cccc(C(=O)Nn2c(-c3cccs3)nc3ccccc3c2=O)c1OC	-11	-3	6	0	1	4	.	.	.
COc1cc(OC)nc(-n2ncc(Br)c(Br)c2=O)n1	25	7	23*	-1	.	50*	27*	22	100*	NOD2-RIPK2 conf=60*;BLA counter-2=10
CCN(CC)CCNc1ncnc2c1sc1nc(N3CCCC3)c3c(c12)CC(C)(C)OC3	65*	6	3	0	8	6	.	.	.	B2AR ag CP1=96;B2AR FAP counter=i
CCOC(=O)C1=C(C)Nc2sc(C(=O)c3ccc(OC)cc3)c(N)c2C1c1ccc(C(=O)OC)cc1 (stereo not given)	9	10	44*	0	-1	39*	-1	9	7	NOD2-RIPK2 conf=5;BLA counter-2=20*
CCCNC(=O)c1nnsc1S(=O)(=O)c1ccc(Cl)cc1	81*	18	35*	.	1	84*	37*	9	99*	B2AR ag CP1=55*;B2AR FAP counter=i;NOD2-RIPK2 conf=85*;BLA counter-2=23*
CN(C)S(=O)(=O)c1ccc(NC(=O)c2ccncc2)cc1	-8	-4	0	0	1	-1	.	.	.
Cc1ccc(N=N/C(=C\O)C(=O)c2ccc(Cl)cc2)cc1	22	-12	21*	1	11	-10	6	4	11*
O=C(NCc1ccccc1C(F)(F)F)c1cccc2c1C(=O)c1ccc(N3CCC(N4CCCCC4)CC3)cc1S2(=O)=O	.	.	30*	.	.	68*	30*	41	5	NOD2-RIPK2 conf=73*;BLA counter-2=70*
